# According to PubChem BioAssay:
# Calls of active or inactive are those of the source. Unless noted, the rule behind the calls is not given here.
# Tests used:
# [1] = kinase inhibitors against Plasmodium liver-stage infection, cell-based, known kinase inhibitor set, luminescence, hepatoma host viability (AID 624392); details: Plasmodium liver stage in hepatoma cells, luciferase luminescence, concentration not given here; liver cell % of control: measured here: host liver cell viability; parasite % of control: stronger effect = lower value;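 note: infected cells incubated roughly two days before readout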
# [2] = modulators of glucocorticoid suppression of NF-kB, cell-based, luciferase, IL-1B stimulus, dexamethasone (AID 624486); details: NF-kB luciferase reporter, IL-1B + dexamethasone, luminescence; percent of negative control (+Dex): actives lie on both sides, concentration not given here; z-score: measured here: IL-1B alone, no Dex;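 for percent of negative control (+Dex): 100% = mean signal of vehicle control wells on the plate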
# [3] = kinase inhibitors altering Pseudomonas killing of worms, whole organism (AID 651566);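 note: tested at 14 µM; sign flipped so higher z means a lower ratio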; details: C. elegans killed by P. aeruginosa, survival ratio
# [4] = activators of macrophage pro-inflammatory response, cell-based, murine, luminescence (AID 652131); details: murine macrophage pro-inflammatory reporter, stronger effect = higher value
# [5] = molecular target: Cellular tumor antigen p53 (Homo sapiens) (UniProt P04637); assay: kinase inhibitors altering GFP-p53 stability in HPV16-positive cells, imaging, known kinase inhibitor set, EGFP/DsRed ratio (AID 1053116); details: stronger effect = higher value; EGFP object count: measured here: GFP-p53 positive objects count;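 note: cells exposed to compounds for 24 h at 37 °C before reading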
# Cellular tumor antigen p53 (Homo sapiens), sequence (P04637 whole entry, looked up): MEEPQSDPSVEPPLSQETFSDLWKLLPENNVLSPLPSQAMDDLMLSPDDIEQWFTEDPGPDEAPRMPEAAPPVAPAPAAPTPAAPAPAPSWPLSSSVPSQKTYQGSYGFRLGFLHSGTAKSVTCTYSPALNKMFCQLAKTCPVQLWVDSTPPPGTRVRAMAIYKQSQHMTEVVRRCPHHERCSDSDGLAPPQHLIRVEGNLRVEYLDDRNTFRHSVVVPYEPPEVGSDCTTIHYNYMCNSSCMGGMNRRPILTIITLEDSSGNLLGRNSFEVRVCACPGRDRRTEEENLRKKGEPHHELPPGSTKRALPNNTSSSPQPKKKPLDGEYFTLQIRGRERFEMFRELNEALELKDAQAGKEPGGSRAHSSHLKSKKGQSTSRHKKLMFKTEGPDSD
# [6] = IRF3 reporter activation in THP-1 macrophages, cell-based, PMA-stimulated THP-1, luminescence (AID 1053176); details: PMA-differentiated THP-1, IRF3 reporter luminescence; stronger effect = higher value
# [7] = survival rescue of mitochondrial mutant cells in low glucose, primary screen, MELAS cybrids, Rieske KO mouse fibroblasts, CellTiter-Glo (AID 1508586;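 active = mean z-score across replicates of 1.96 or higher in either the MELAS or the Rieske mutant cell line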;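 note: z relative to plate mean and SD of compound and empty wells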)
# [8] = MELAS cybrid survival, CellTiter-Glo 48 h, stronger effect = higher value
# [9] = Rieske KO mouse fibroblast survival, CellTiter-Glo 72 h
structure (smiles),measurement,setting,value
NS(=O)(=O)c1ccc(NC2CC(c3cccc(O)c3)NN2)cc1 (centres undefined),liver cell % of control,[1],92.2%
same,parasite % of control,[1],101% (inactive)
same,percent of negative control (+Dex),[2],81.5% (inactive)
same,z-score,[2],-0.55
same,z-score,[3],-1.21 (inactive)
same,z-score,[4],1.01 (inactive)
same,EGFP object count,[5],5.5
same,EGFP/DsRed ratio,[5],0.108 (inactive)
same,fraction signal,[6],-0.0035 (inactive)
same,z-score,[7]; [8],1.31 (inactive)
same,z-score,[7]; [9],-0.281
COC(=O)Nc1nc2ccc(Oc3ccc(NC(=O)Nc4cccc(Br)c4)cc3)cc2[nH]1,liver cell % of control,[1],77.3%
same,parasite % of control,[1],247% (inactive)
same,percent of negative control (+Dex),[2],104% (inactive)
same,z-score,[2],0.65
same,z-score,[3],-0.435 (inactive)
same,z-score,[4],0.412 (inactive)
same,EGFP object count,[5],6.5
same,EGFP/DsRed ratio,[5],0.0884 (inactive)
same,fraction signal,[6],-0.001 (inactive)
same,z-score,[7]; [8],0.278 (inactive)
same,z-score,[7]; [9],-0.0385
Fc1ccc(-c2nn3ccccc3c2-c2ccncc2)cc1,liver cell % of control,[1],99.4%
same,parasite % of control,[1],91.2% (inactive)
same,percent of negative control (+Dex),[2],90% (inactive)
same,z-score,[2],0.26
same,z-score,[3],-0.5 (inactive)
same,z-score,[4],-0.011 (inactive)
same,EGFP object count,[5],4.5
same,EGFP/DsRed ratio,[5],0.0996 (inactive)
same,fraction signal,[6],0.0045 (inactive)
same,z-score,[7]; [8],0.183 (inactive)
same,z-score,[7]; [9],-0.338
Cc1cccc(C2NNCC2c2ccc3ncccc3n2)n1 (centres undefined),liver cell % of control,[1],89.8%
same,parasite % of control,[1],104% (inactive)
same,percent of negative control (+Dex),[2],58.5% (inactive)
same,z-score,[2],-3.81
same,z-score,[3],0.465 (inactive)
same,z-score,[4],0.276 (inactive)
same,EGFP object count,[5],4
same,EGFP/DsRed ratio,[5],0.132 (inactive)
same,fraction signal,[6],0.0035 (inactive)
same,z-score,[7]; [8],0.0567 (inactive)
same,z-score,[7]; [9],-0.176
Cc1ccc(C(=O)NC2CC2)cc1-c1ccc2[nH]ncc2c1,liver cell % of control,[1],103%
same,parasite % of control,[1],126% (inactive)
same,percent of negative control (+Dex),[2],102% (inactive)
same,z-score,[2],0.41
same,z-score,[3],0.325 (inactive)
same,z-score,[4],-0.645 (inactive)
same,EGFP object count,[5],3.5
same,EGFP/DsRed ratio,[5],0.141 (inactive)
same,fraction signal,[6],0.0035 (inactive)
same,z-score,[7]; [8],-0.239 (inactive)
same,z-score,[7]; [9],-0.0886
COC(=O)Nc1nc2ccc(Oc3ccc(NC(=O)Nc4cccc(C(=O)O)c4)cc3)cc2[nH]1,liver cell % of control,[1],122%
same,parasite % of control,[1],180% (inactive)
same,percent of negative control (+Dex),[2],118% (inactive)
same,z-score,[2],1.69
same,z-score,[3],0.33 (inactive)
same,z-score,[4],-0.479 (inactive)
same,EGFP object count,[5],5.5
same,EGFP/DsRed ratio,[5],0.0528 (inactive)
same,fraction signal,[6],-0.002 (inactive)
same,z-score,[7]; [8],-0.776 (inactive)
same,z-score,[7]; [9],-0.262
COc1cc2c(cc1Nc1nc(Nc3ccsc3C(N)=O)c3cc[nH]c3n1)N(C(=O)CN(C)C)CCC2(C)C,liver cell % of control,[1],67.7%
same,parasite % of control,[1],290% (inactive)
same,percent of negative control (+Dex),[2],91% (inactive)
same,z-score,[2],-0.245
same,z-score,[3],0.455 (inactive)
same,z-score,[4],2.78 (inactive)
same,EGFP object count,[5],3.5
same,EGFP/DsRed ratio,[5],0.0546 (inactive)
same,fraction signal,[6],0.001 (inactive)
same,z-score,[7]; [8],0.737
same,z-score,[7]; [9],2.24
c1ccc(Oc2ccc(Nc3ncc(-c4ccccc4)o3)cc2)cc1,liver cell % of control,[1],103%
same,parasite % of control,[1],102% (inactive)
same,percent of negative control (+Dex),[2],110% (inactive)
same,z-score,[2],1.91
same,z-score,[3],0.1 (inactive)
same,z-score,[4],3.61 (inactive)
same,EGFP object count,[5],4.5
same,EGFP/DsRed ratio,[5],0.122 (inactive)
same,fraction signal,[6],0.0065 (inactive)
same,z-score,[7]; [8],-0.198 (inactive)
same,z-score,[7]; [9],-0.417
COc1ccc2cc(-c3c(-c4ccncc4)nc(-c4ccc(S(C)=O)cc4C)n3C)ccc2c1 (centres undefined),liver cell % of control,[1],94.7%
same,parasite % of control,[1],66.8% (inactive)
same,percent of negative control (+Dex),[2],94% (inactive)
same,z-score,[2],0.56
same,z-score,[3],0.7 (inactive)
same,z-score,[4],0.465 (inactive)
same,EGFP object count,[5],2.5
same,EGFP/DsRed ratio,[5],0.206 (inactive)
same,fraction signal,[6],-0.007 (inactive)
same,z-score,[7]; [8],0.0666 (inactive)
same,z-score,[7]; [9],-0.0858
NCc1ccc(-c2nc(-c3ccc(Cl)c(O)c3)c(-c3ccncc3)[nH]2)cc1,liver cell % of control,[1],94.8%
same,parasite % of control,[1],77.4% (inactive)
same,percent of negative control (+Dex),[2],91.5% (inactive)
same,z-score,[2],-0.18
same,z-score,[3],1.2 (inactive)
same,z-score,[4],-0.414 (inactive)
same,EGFP object count,[5],2
same,EGFP/DsRed ratio,[5],0.0758 (inactive)
same,fraction signal,[6],0.0015 (inactive)
same,z-score,[7]; [8],0.156 (inactive)
same,z-score,[7]; [9],-0.269
CC1=C(C(=O)Nc2cc(Cl)c3[nH]ncc3c2)C(c2ccc(C(F)(F)F)cc2)CC(=O)N1 (centres undefined),liver cell % of control,[1],106%
same,parasite % of control,[1],193% (inactive)
same,percent of negative control (+Dex),[2],73% (inactive)
same,z-score,[2],-1.52
same,z-score,[3],-0.22 (inactive)
same,z-score,[4],-0.455 (inactive)
same,EGFP object count,[5],2
same,EGFP/DsRed ratio,[5],0.126 (inactive)
same,fraction signal,[6],-0.01 (inactive)
same,z-score,[7]; [8],-0.0142 (inactive)
same,z-score,[7]; [9],-0.416
COc1ccc2cc(-c3c(-c4ccncc4)nc(-c4ccc(S(C)=O)cc4)n3C)ccc2c1 (centres undefined),liver cell % of control,[1],117%
same,parasite % of control,[1],121% (inactive)
same,percent of negative control (+Dex),[2],93.5% (inactive)
same,z-score,[2],0.505
same,z-score,[3],-0.78 (inactive)
same,z-score,[4],0.151 (inactive)
same,EGFP object count,[5],5
same,EGFP/DsRed ratio,[5],0.161 (inactive)
same,fraction signal,[6],-0.0035 (inactive)
same,z-score,[7]; [8],-0.944 (inactive)
same,z-score,[7]; [9],-0.225
CCC(=O)Nc1ccc(C)c(-c2ccc(C(=O)NCC3CC3)cc2)c1,liver cell % of control,[1],51.4%
same,parasite % of control,[1],136% (inactive)
same,percent of negative control (+Dex),[2],103% (inactive)
same,z-score,[2],1.16
same,z-score,[3],0.67 (inactive)
same,z-score,[4],1.18 (inactive)
same,EGFP object count,[5],3
same,EGFP/DsRed ratio,[5],0.0318 (inactive)
same,fraction signal,[6],0.001 (inactive)
same,z-score,[7]; [8],-0.0107 (inactive)
same,z-score,[7]; [9],-0.287
COc1cc2c(cc1Nc1nc(Nc3cccc(F)c3C(N)=O)c3cc[nH]c3n1)N(C(=O)CN1CCN(C(C)C)CC1)CC2,liver cell % of control,[1],73.3%
same,parasite % of control,[1],300% (inactive)
same,percent of negative control (+Dex),[2],95.5% (inactive)
same,z-score,[2],-0.34
same,z-score,[3],0.095 (inactive)
same,z-score,[4],-0.476 (inactive)
same,EGFP object count,[5],4.5
same,EGFP/DsRed ratio,[5],0.201 (inactive)
same,fraction signal,[6],0.004 (inactive)
same,z-score,[7]; [8],-0.91 (inactive)
same,z-score,[7]; [9],-0.402
